Pf growth 96h: Primary qHTS for delayed death inhibitors of the malarial parasite plastid, 96 hour incubation | P. falciparum luciferase reporter growth, 96 h | Potency, µM (titrated, usually from 28.7 µM), inactives show at the top dose activity change, negative = inhibition, usual class: inhibitors | 6.9% of 320,000 active | AID 504834, 2011; further: potency means the concentration at half of the fitted maximal effect; on the % scale 0 is the no-effect control and ±100 the full control effect
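Luminescence readout: decreased luciferase signal marks inhibited growth of reporter-expressing P. falciparum in infected red cells (2% hematocrit, 0.05% parasitemia final), exposed to compound two generations (96 h, 37 C, 5% CO2).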
Giardia FBPA inh: qHTS Assay for Inhibitors of Fructose-1,6-bisphosphate Aldolase from Giardia Lamblia | purified Giardia FBPA | Potency, µM (top dose mostly 59.6 µM), for the others: top-dose activity, negative = inhibition, usual class: inhibitors | A8B2U2 | AID 2451, 2010 | 0.71% of 290,000 active; further: potency means the concentration at half of the fitted maximal effect; on the % scale 0 is the no-effect control and ±100 the full control effect; nearly all actives have a fitted effect of over 55% in size
Target sequence (A8B2U2 whole entry, looked up): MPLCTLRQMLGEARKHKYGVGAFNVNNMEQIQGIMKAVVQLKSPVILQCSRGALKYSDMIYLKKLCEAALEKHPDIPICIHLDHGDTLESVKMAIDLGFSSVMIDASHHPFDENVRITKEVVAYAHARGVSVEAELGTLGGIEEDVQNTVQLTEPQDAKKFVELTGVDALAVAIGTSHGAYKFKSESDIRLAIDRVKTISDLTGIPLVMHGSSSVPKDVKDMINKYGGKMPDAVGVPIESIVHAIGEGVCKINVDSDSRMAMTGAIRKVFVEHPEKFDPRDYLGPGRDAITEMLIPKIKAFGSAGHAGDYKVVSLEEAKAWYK
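40 nM FBPA preincubated 10 min at RT with compound (up to 57.5 uM final), then substrate plus GAPDH/TPI/NAD/arsenate coupling and diaphorase/resazurin added. Fluorescence read after 20 min at RT, 525/598 nm.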
Shiga inhibitor: A qHTS for Small Molecule Inhibitors of Shiga Toxin | Vero cells, Shiga toxin protein synthesis inhibition reporter | inhibition, % at 38.7 µM | 9.2% of 290,000 active | AID 2315, 2010; in the data active means inhibition mostly above about 28%, no sharp cut-off; inactive means mostly below about 43%; further: 0% is about no effect
Cycloheximide cs: Cycloheximide Counterscreen for Small Molecule Inhibitors of Shiga Toxin; cell reporter, cycloheximide protein synthesis inhibition counterscreen; max response, %; 12% of 300,000 active; AID 2314, 2010; in the data active means max response mostly above about 13%, no sharp cut-off; inactive means mostly below about 14%; further: read at 38.3 µM for the half of the compounds with a filed dose; 0% is about no effect
Pf growth 48h: Primary qHTS for delayed death inhibitors of the malarial parasite plastid, 48 hour incubation; P. falciparum luciferase growth in erythrocytes, 48 h; Potency, µM (doses to about 28.7 µM), inactives show top-dose activity change, negative = inhibition, most hits filed as inhibitors; 5.9% of 310,000 active; further: potency means the concentration at half of the fitted maximal effect; on the % scale 0 is the no-effect control and ±100 the full control effect
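Cell-based growth assay: transgenic P. falciparum expressing firefly luciferase, cultured in red cells within RPMI 1640 containing 0.5% w/v Albumax, 24 mM bicarbonate and gentamycin. A drop in luciferase activity indicates inhibition.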
NS1 inh: qHTS Assay for Inhibitors of Influenza NS1 Protein Function. Potency, µM (series often up to 46.1 µM), for the others: at the top dose activity, positive = more growth. 0.4% of 270,000 active; calls by dose curve; further: potency means the concentration at half of the fitted maximal effect; actives are rising curves; nearly all actives have a fitted effect of over 50% in size
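A cell-based growth assay was used: compounds that relieve NS1-induced slow growth of budding yeast raise OD600. Assay medium was yeast nitrogen base with ammonium sulphate and -URA supplement, pH 6.0, with 2% galactose.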
* hit, by the source's call; i = inactive; u = inconclusive; x = no result given; [ ] = remark or other dose. This is a sample that favours compounds with a hit; in the whole collection about 21% have one here. Unless noted, the call rests on the fitted dose curve; in most records, active means well fitted curve in the direction sought with a large enough effect; inconclusive means small, poorly fitted or top-dose-only effect, or another doubt; inactive means no such curve, though single readings can be large; an effect the other way counts as inactive or inconclusive.

SMILES	Pf growth 96h	Giardia FBPA inh	Shiga inhibitor	Cycloheximide cs	Pf growth 48h	NS1 inh
CC(C)(C)c1cc(C(=O)N2CCc3ccccc3C2)ccn1	0%	0%	3	13	8%	-2%
CCOC(=O)n1ccc(C(=O)Nc2ccccc2F)n1	u	-1%	37	5	51%	-4%
O=C(CCS(=O)(=O)c1ccc(Br)cc1)NC1CCCC1	-3%	-2%	-11	-5	x	10%
CCOc1ccc(/C=N/n2c(C)nnc2C)cc1OC	-6%	0%	-17	-2	8%	5%
CNC(=O)c1ccc(OCc2ccccc2)c(OC)c1	x	3%	19	20*	-4%	-5%
CC(CN1CCOCC1)OC(=O)c1ccccc1Cl (stereo unspecified)	u	u	9	10*	8%	15%
CN(C)[C@@H]1C(=O)C(C(N)=O)=C(O)[C@]2(O)C(=O)C3=C(O)c4c(O)cccc4[C@](C)(O)[C@H]3C[C@@H]12	x	x	x	x	x	15%
COC(=O)[C@@H]1C[C@H]1[C@@H](NC(=O)c1cnccn1)c1ccccc1	x	7%	x	x	x	x
CCOC(=O)C12CC1/C(=N/O)c1ccccc1O2 (stereo unspecified)	x	-6%	x	x	x	-14%
CCCc1nc(SCC(=O)N2CCOCC2)c2c(C)c(C)sc2n1	-1%	2%	-19	1	-5%	-21%
Nc1c(C(=O)NCc2ccccc2)sc2nc(N3CCOCC3)c3c(c12)CCCC3	12µM*	8%	17	-4	u	15%
CCOc1ccc(S(=O)(=O)N2CCN=C2c2ccccc2)cc1	u	x	-3	-2	-1%	5%
CC(=O)c1cccc(Nc2nc(-c3ccccc3)nc3ccccc23)c1	-16%	-27%	-11	-1	u	8%
CCN(CC)CCNCc1cc(Cl)c(OCC(=O)Nc2ccccc2)c(OC)c1	u	-5%	12	-2	u	5%
O=C(C1CCCN(Cc2cc(Br)ccc2O)C1)N1CCCCC1 (stereo unspecified)	u	u	18	9	8.3µM*	0%
COc1ccc2c(c1)/C(=N/OC(=O)c1cccs1)CCC2	25%	-13%	43	42*	2%	x
O=C1C=C(c2ccc(Cl)cc2)OC2(CCCC2)O1	13µM*	7%	44	-1	u	-22%
Cc1ccc(NC(=O)CN(C)C(=O)C(C)OC(=O)c2ccccc2NCCO)cc1 (stereo unspecified)	3%	x	x	x	-26%	x
O=[N+]([O-])c1ccccc1-c1cc(-c2ccccc2O)n[nH]1	100%	-5%	69*	75*	209%	-50%
Cc1cc(/C(N)=N/OC(=O)c2cccc(Cl)c2)no1	161%	0%	111*	59*	137%	-3%
CCCC(=O)Nc1sc(C(=O)Nc2cccc(N)c2)c(C)c1C(=O)OC	13%	-5%	59*	51*	59%	3%
Cc1ccc(S(=O)(=O)N2CCCN(C(=O)CNC(=O)c3cccc(C)c3)CC2)cc1	-17%	x	x	x	-23%	x
CCC(=O)N1CCCc2cc(S(=O)(=O)CCC(=O)Nc3ccccc3C)ccc21	5.9µM*	x	3	-1	-25%	4%
CC(Oc1ccc(Cl)cc1Cl)C(=O)NCCN1CCOCC1 (stereo unspecified)	14%	3%	4	-4	9%	-6%
CCCc1cc(=O)n2[nH]c(-c3cccc(Br)c3)cc2n1	0%	-17%	64*	36*	72%	-2%
SMILES	Pf growth 96h	Giardia FBPA inh	Shiga inhibitor	Cycloheximide cs	Pf growth 48h	NS1 inh
CCOCCCNC(=S)N1CCN(c2nc(-c3ccc(F)cc3)cs2)CC1	u	-8%	x	1	9.3µM*	-14%
O=[N+]([O-])c1c2ccccc2cc2ccccc12	u	x	x	x	2.6µM*	x
COc1ccc(CCNC(=O)COc2ccc(N(C)S(=O)(=O)c3ccc(C)cc3)cc2)cc1	u	-4%	-6	10	u	x
OCCN1CCN(CC(O)COCC2COc3ccccc3O2)CC1 (stereo unspecified)	4%	-8%	4	1	11%	x
COc1ccc(N2CCN(C(c3cc(OC)ccc3OC)c3nnnn3Cc3ccco3)CC2)cc1 (stereo unspecified)	u	u	-3	-2	13µM*	-9%
COc1ccc(CCN(C)C(=O)c2c(C)nn(-c3ccccc3)c2C)cc1OC	u	x	-13	2	-16%	9%
Cc1cc(C)c(NC(=O)c2ccc3nccnc3c2)c(C)c1	3%	x	x	x	u	x
COc1c(OC)c(O)c2c(=O)cc(-c3c(O)cccc3O)oc2c1OC	u	-23%	43	17*	u	u
COc1ccc(OC)c(N/C(=N/c2nc(C)cc(C)n2)NC(C)=O)c1	11%	1%	-3	-2	11%	3%
Cc1cc(O)c(CN2CC=C(c3ccccc3)CC2)cc1C(C)C	0.26µM*	5%	-5	-2	0.29µM*	-1%
CCCOc1ccc(C2=NNC(c3cccs3)=Nc3ccc(OC)cc32)cc1	-1%	-5%	98*	57*	u	u
COc1ccc2c3c([nH]c2c1)[C@@H]1C[C@@H]2[C@@H](C[C@H](O)[C@H](OC)[C@H]2C(=O)O)CN1CC3	x	-12%[21.7 µM]	x	x	x	x
O=c1c2ccccc2nc(C[n+]2ccccc2)n1-c1cccc(C(F)(F)F)c1	12µM*	4%	48	-2	-18%	4%
CCC1CCc2sc(C(=O)NCC(c3ccc(OC)cc3)N3CCOCC3)cc2C1 (stereo unspecified)	u	x	x	x	12µM*	x
O=C(NCCN1CCCCC1)c1cc(COc2c(F)cccc2F)on1	u	-14%	0	23	u	25%
Cc1ccccc1OCC(=O)Nc1ccccc1C(=O)NC1CC1	u	x	x	x	-13%	x
COc1cc(/C=N/OCC(=O)Nc2cc(C)cc(C)c2)ccc1OCc1ccc(Cl)cc1	-36%	-6%	107*	92*	172%	2%
COc1ccccc1N(C(=O)c1snc(C(N)=O)c1N)C(C(=O)NC1CCCCC1)c1cccc(OC)c1OC (stereo unspecified)	-8%	-8%	-13	2	8.3µM*	0%
Cn1c(=NC(=O)C2=NNC(=O)CC2)sc2ccccc21	47%	-1%	45*	28*	58%	x
CC(=O)c1cccc(Nc2ncnc3ccc(Br)cc23)c1	-12%	5%	7	8	5.9µM*	-34%
O=C(Cn1ccc2cc(S(=O)(=O)N3CCCCC3)ccc21)NCc1ccccc1F	17%	x	9	8	u	12%
C[C@]1(c2ccccc2)O[C@@H]2C[C@@H]3[C@@H]4CCC5=CC(=O)C=C[C@@]5(C)[C@]4(F)[C@H](O)C[C@]3(C)[C@@]2(C(=O)CO)O1	x	x	x	x	x	-5%

Screening results from PubChem.
